# Test results: PubChem BioAssay AID449 (The Scripps Research Institute Molecular Screening Center, 2006)
# In all, about 56,000 compounds went through this assay and about 320 (0.57%) were called active.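 How the source made its calls: active means activation above a cutoff set at the mean activation of all tested compounds plus 3 SD (cut at about 54% in these data); inactive means the rest, inconclusive results apart.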 The sample as a whole holds a higher share of actives than the screen did.
# Target: Sphingosine 1-phosphate receptor 1 (Homo sapiens) (UniProt P21453)
# Assay: activation or potentiation of human S1P1 signaling – cell-based, primary and confirmation screens, CRE-bla reporter, primary screen (AID 449);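 further: forskolin at 4 µM as EC80 and the EC20 agonist is SEW2871; 100% = SEW2871 at its EC100 plus forskolin at EC80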
# Conditions: S1P1 CRE-bla cells, forskolin, beta-lactamase FRET, potentiator mode, at 9.5 µM, stronger effect = higher value, 100% = saturating reference agonist, 0% = basal, S1P1 agonist co-added at EC20, 2 nM
# [1] = measured here: confirmation screen, triplicate average
# Sequence of Sphingosine 1-phosphate receptor 1 (Homo sapiens) (P21453 whole entry, looked up): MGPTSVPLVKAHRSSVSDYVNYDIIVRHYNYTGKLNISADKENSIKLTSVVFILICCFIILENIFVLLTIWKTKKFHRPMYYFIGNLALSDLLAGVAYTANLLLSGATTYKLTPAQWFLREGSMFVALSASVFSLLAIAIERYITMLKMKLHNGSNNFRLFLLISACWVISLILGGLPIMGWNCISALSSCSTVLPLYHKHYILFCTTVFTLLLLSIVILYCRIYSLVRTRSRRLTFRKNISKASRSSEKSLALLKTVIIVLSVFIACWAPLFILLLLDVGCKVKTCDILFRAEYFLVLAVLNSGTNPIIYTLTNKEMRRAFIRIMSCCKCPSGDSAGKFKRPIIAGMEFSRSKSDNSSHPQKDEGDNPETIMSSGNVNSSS
Structure (SMILES),activation,activation [1] [%]
CCCCCCn1c(SCC(=O)c2ccccc2)nc2c1c(=O)[nH]c(=O)n2C,-26.5% (inactive),
CC(C)CCNC(=O)CCNS(=O)(=O)c1ccc(Cl)cc1,12.2% (inactive),
Cc1c(C(=O)NCC2CCCO2)sc2nc(-c3ccccc3)cn12 (stereo unspecified),-17.8% (inactive),
Cn1c(=O)[nH]c(=O)c2c1nc(CN1CCN(c3ccccc3F)CC1)n2CCc1ccccc1,-6.4% (inactive),
Cc1ccc(CCn2c3c(c4ccccc42)CN(C)CC3)cn1,6.4% (inactive),
COc1ccc2nc(N3CCCC(O)C3)c(C#N)cc2c1 (stereo unspecified),16.4% (inactive),
c1nnc2c3c4c(sc3ncn12)CCC4,-8.2% (inactive),
CCOC(=O)C1CCCN(C(=O)C2CCN(c3nnc(-n4cccc4)s3)CC2)C1 (stereo unspecified),-27.3% (inactive),
Cc1cccn2c(=O)c3cc(C#N)c(=O)n(CCCN4CCOCC4)c3nc12,-29% (inactive),
O=C(c1cc(-c2ccc(O)cc2)on1)N1CCCc2ccccc21,15.4% (inactive),
COc1ccc(CSc2nc(N3CCOCC3)c3c(c2C#N)CC(C)(C)OC3)cc1,-11.9% (inactive),
COc1cc(OC)cc(C(=O)Nc2ncc3c(n2)CC(C)(C)CC3=O)c1,-4.2% (inactive),
CCCc1nc(SCC(=O)Nc2ccccc2OC)c2c(=O)n(C)c(=O)n(C)c2n1,-6% (inactive),
CN(C)/C=C/c1c(C#N)c(=O)ncn1Cc1ccccc1,-5.6% (inactive),
O=c1oc2c(CN3CCCCC3)c(O)ccc2c2c1CCCCC2,-2.6% (inactive),
N#Cc1c2c(c(-c3ccccc3)[nH]c1=O)CCCC2,-28.7% (inactive),
CCOc1ccc(NC(=O)CSc2nc3c(c(=O)n2-c2ccccc2OC)SCC3)cc1,-5.9% (inactive),
C=C(C)Cn1c(N2CCCC2)nc2c1c(=O)[nH]c(=O)n2C,-3.8% (inactive),
CC(=O)N1CCN(c2cccc(C)c2C)CC1,-9.6% (inactive),
Fc1ccc(Br)cc1/C=N/n1cnnc1,-20% (inactive),
Cc1ccc(-c2nc(COC(=O)c3c(C)noc3C)cs2)cc1,85.3% (active),98.2

Structure (SMILES),activation,activation [1] [%]
COc1ccc(OC)c2[nH]c(=O)c(CCNC(=O)C(C)(C)C)cc12,-8.4% (inactive),
O=C(c1cc(-c2ccccc2O)on1)N1CCCC1,-19% (inactive),
Cn1c(=O)c2c(nc(SCCNS(=O)(=O)c3ccccc3)n2C)n(C)c1=O,-18.9% (inactive),
CC1CN(Cc2nc3c(c(=O)n(C)c(=O)n3C)n2Cc2cccc(Cl)c2)CC(C)O1 (stereo unspecified),-22.8% (inactive),
Cc1ccnc(SCCn2c(N(C)Cc3ccccc3)nc3c2c(=O)n(C)c(=O)n3C)n1,-31.4% (inactive),
Cc1cc(C(=O)N2CCN(c3ccccn3)CC2)c(C)o1,-7.8% (inactive),
O=C(CCCOc1ccccc1)Nc1cccc(C(=O)O)c1,2.3% (inactive),
CCn1c(SCCC(C)C)nnc1-c1c[nH]c2ccccc12,33% (inactive),
Cc1ccc(C(c2sc3nc(C)nn3c2O)N2CCN(c3ccccc3)CC2)cc1 (stereo unspecified),-6.2% (inactive),
Cc1ccc(C2CC(c3cccc(Br)c3)n3nc(N)nc3N2)cc1 (stereo unspecified),-10.7% (inactive),
O=C(Nc1ccccc1C(F)(F)F)c1cc(-c2ccc(O)cc2)on1,89% (active),96.3
COc1ccc(CCNC(=O)CN2CCC(n3nnc4cc(F)ccc43)CC2)cc1OC,-19.7% (inactive),
CCOc1ccc2[nH]c(=O)c(CN(CCCO)C(C)=O)cc2c1,2.1% (inactive),
O=C(c1cccs1)N1CCN(Cc2ccc3c(c2)OCO3)CC1,1.7% (inactive),
Cc1ccc(S(=O)(=O)C2(S(=O)(=O)c3ccc(C)cc3)CCCC2)cc1,-19.8% (inactive),
Cc1csc(NC(=O)C2CCCN2C(=O)OCC(C)C)n1 (stereo unspecified),6.7% (inactive),
Cc1ccc(Cn2c(NC(=O)c3ccco3)nc3ccccc32)cc1,-7.4% (inactive),
C=C(Br)CN1CCN(CC(=C)Br)CC1,-15.8% (inactive),
COc1ccc(OC)c(C(=O)CSc2nnc(-c3cccs3)o2)c1,-31.3% (inactive),
COc1ccc(CCNC(=O)CCn2c(=O)oc3ccccc32)cc1OC,-30% (inactive),
CCCCn1c(CCCNC(=O)CC)nc2ccccc21,-7% (inactive),

Structure (SMILES),activation,activation [1] [%]
COC(=O)Cc1c(C)c2ccc(OCC(=O)NCc3ccc4c(c3)OCO4)cc2oc1=O,-1.6% (inactive),
CCn1c(=O)cc(O)c2ccccc21,-26.6% (inactive),
O=P(O)(CN1CCCCC1)CN1CCCCC1,-3% (inactive),
CCOC(=O)C1Cn2c(nc3c(c2=O)C(C)(CC)Cc2ccccc2-3)S1 (stereo unspecified),-35.4% (inactive),
Cc1cc(NC(=O)CN2CCCCC2C)nc2c1c(=O)oc1ccccc12 (stereo unspecified),-16.9% (inactive),
CCN(CC)S(=O)(=O)c1ccc2nc(CSc3nnnn3-c3ccc(O)cc3)[nH]c2c1,-21.4% (inactive),
O=C(CCN1C(=O)COc2ccccc21)NCCCN1CCN(c2ccc(F)cc2)CC1,-29.7% (inactive),
Cc1cc(C)c(S(=O)(=O)NCCCN2CCOCC2)cc1Br,3.7% (inactive),
CCC(CC)c1nnc(NS(=O)(=O)Cc2ccccc2)s1,-23.9% (inactive),
CCOc1cc(/C=N/n2cnnc2)c(Br)cc1O,-9.1% (inactive),
CCOC(=O)C1C(=O)C=C(c2ccc(OC)cc2)CC1c1ccco1 (stereo unspecified),91.1% (active),86.3
O=C(O)CN(Cc1ccco1)S(=O)(=O)c1ccccc1,-18.7% (inactive),
Cc1ccc2c(c1)c1ncn(CCC3=CCCCC3)c(=O)c1n2C,-12.4% (inactive),
O=C(c1cccc(C(=O)N2CCN(c3ccc(F)cc3)CC2)c1)N1CCN(c2ccc(F)cc2)CC1,46% (inactive),
O=S(=O)(Nc1ccc2nc(-c3ccco3)[nH]c2c1)c1ccccc1,5.9% (inactive),
Fc1ccc2[nH]c3c(N4CCSCC4)ncnc3c2c1,73% (active),103
Cc1noc(/C=C/N(C)C)c1S(=O)(=O)N1CCCC(C(=O)NCc2ccco2)C1 (stereo unspecified),-32.7% (inactive),
CCN1CCN(Cc2c(O)ccc3c(=O)c(-c4ccc(OC)c(OC)c4)c(C(F)(F)F)oc23)CC1,-27.2% (inactive),
O=C(COc1ccc(Cl)cc1)Nc1ccccc1CO,0% (inactive),
CCOCC(=O)NCc1ccc2c(c1)cc(C)n2C,-18% (inactive),
